Screens: PubChem, several laboratories
RT RNaseH block = blocks HIV-1 RNase H cleavage of RNA/DNA duplex; P04585; RT-RNase H RNA/DNA duplex cleavage, fluorescence; inhibition, % at 10 µM; actives 1.9% (n = 65,000); in the data active = inhibition above about 50%
RmlCD inh mix = mixture blocks RmlC and RmlD coupled enzyme activity; RmlC/RmlD coupled enzyme inhibition, 384-well mixture HTS; inhibition, % at 5.5 µM; actives 0.39% (n = 110,000); AID 1532; in the data active = inhibition above about 30%, passing the limit was not always enough; inconclusive = no clear call, values can overlap the other calls
The depositor's hits bear a star; ? = inconclusive; nt = no result given; + = active, no number. This excerpt belongs to a sample that is enriched for hits.

SMILES | RT RNaseH block | RmlCD inh mix
Cc1cccc(-c2cc(C(=O)NCCCn3ccnc3)c3ccccc3n2)c1 | nt | 15
CCOC(=O)c1nn(-c2ccc(Cl)cc2)c2nc(-c3ccc(C)cc3)c(C#N)c(=O)n12 | nt | 11
Cc1ccc(-c2nnn(CC(=O)N(Cc3cccs3)C(C(=O)NC3CCCC3)c3ccco3)n2)o1 (stereo unspecified) | -5 | -7
CCCCCCC1CC(CSc2ncn[nH]2)OC1=O (stereo unspecified) | -6 | 6
CCOC(=O)c1nn(-c2ccccc2C)c2nc(-c3ccc(C)cc3)c(C#N)c(=O)n12 | nt | 8
Cc1ccc2[nH]c(=O)c(CN(CCc3ccccc3)C(c3nnnn3Cc3ccco3)C(C)C)cc2c1 (stereo unspecified) | 20 | nt
O=S(=O)(Nc1cnc2ccccc2c1)N1CCCCCC1 | -23 | 9
CN(CC(=O)Nc1sccc1C#N)C1CCCCC1 | 58* | 4
CC1(C)Cc2c(C#N)c(N3CCN(C(=O)c4ccco4)CC3)nc(-c3ccco3)c2CS1 | 55* | -11
CCOC(=O)C(NS(=O)(=O)c1ccc(Br)cc1)C(C)C (stereo unspecified) | 1 | ?
O=C(COC(=O)c1ccccc1Nc1cccc(C(F)(F)F)c1)NCc1ccco1 | nt | 11
O=C(CCc1ccccc1)Nc1nc2ccc(S(=O)(=O)N3CCOCC3)cc2s1 | 64* | 8
CCOC(=O)c1ccc(NC(=O)CC2Sc3ncnn3C2=O)cc1 (stereo unspecified) | 60* | -15
O=C(CSc1nnc(COc2ccc3c(c2)CCCC3)o1)Nc1ccc(F)cc1 | 59* | 5
Cc1cc(C)c(NC(=O)COc2ccccc2C(=O)Nc2ccc3c(c2)oc2ccccc23)c(C)c1 | nt | +
CCOC(=O)CS(=O)(=O)c1nc(-c2ccc(F)cc2)cc(C(F)(F)F)n1 | 55* | -9
CS(=O)(=O)N(CC(=O)Nc1cc(Cl)ccc1Cl)c1ccccc1 | nt | 8
CCOC(=O)c1nn(-c2ccc(C)c(C)c2)c(=O)c2c(N)scc12 | nt | -15
COc1ccc(F)cc1CN1CCN(c2cc(C)nc3c4c(C)cc(C)nc4nn23)CC1 | -1 | 50*
CCCn1nnnc1SCC(=O)N(C(C)C)C(C)C | 65* | -15
Cc1ccc(C)c(S(=O)(=O)Nc2ccc3sc(C)nc3c2)c1 | nt | -1
CCOC(=O)C1=C(CSc2nc(-c3ccccc3)ccc2C#N)OC(N)=C(C#N)C1c1ccccc1 (stereo unspecified) | nt | 30
NCCS | nt | 3
Cc1nc2sc3c(c2c(=O)[nH]1)CCC3 | -8 | 13
COC(=O)c1sc(=S)n(-c2ccccc2OC)c1N | nt | -9
SMILES | RT RNaseH block | RmlCD inh mix
O=C(NC1CC1)C1=C[C@H](c2ccc(C(F)(F)F)cc2)C[C@H](OCc2ccc(CO)cc2)O1 | nt | 0
Cc1cccc(OCc2nnc(NC(=O)Cc3cccs3)s2)c1 | nt | -12
Cc1cc(S(=O)(=O)NC2CCCCC2)ccc1OCC(=O)NCc1ccccn1 | -4 | 8
COc1ccc(Cl)cc1-n1c(N)c(C(N)=O)sc1=S | 75* | -10
COc1ccccc1Oc1c(C)oc2c(CN3CCN(CCO)CC3)c(O)ccc2c1=O | -2 | nt
CCc1cc2c(=O)c(-c3nc4ccccc4n3C)c(C)oc2c(CN(CC)CC)c1O | nt | 13
CC(C)c1ccc(C2CC(=O)N3CN(Cc4ccco4)CSC3=C2C#N)cc1 (stereo unspecified) | 59* | 5
CCc1nnc(NCC(=O)N2CCc3ccccc32)s1 | 55* | 2
CCCCn1c(SCC(=O)Nc2cc(C)on2)nc2ccccc2c1=O | 34 | -16
CC(C(=O)O)c1ccc(N2Cc3ccccc3C2=O)cc1 (stereo unspecified) | nt | -3
CCOc1ccc(C(=O)Nc2ccccc2N2CCCC2)cc1 | nt | -16
CN(C(=O)c1cccnc1)c1nnc(-c2cccnc2)s1 | 66* | 3
COc1ccc(-c2nnc(NC(=O)c3ccc(S(=O)(=O)N4CCCc5ccccc54)cc3)o2)cc1 | 52* | nt
CCOC(=O)c1sc2nc(SCC(=O)NCc3ccco3)n(Cc3ccccc3)c(=O)c2c1C | 66* | nt
C#CCNC(=O)C1=C[C@H](C2CC2)C[C@H](OCCCCO)O1 | nt | 5
N#CC1=C2SCN(Cc3ccccc3)CN2C(=O)CC1c1ccc2c(c1)OCO2 (stereo unspecified) | -25 | 11
CCCCc1nc2ccccc2c(=O)n1NC(=O)c1c(O)c2c(n(CC(C)C)c1=O)CCCC2 | 52* | -7
O=C(c1cccs1)N(Cc1ccccn1)Cc1ccco1 | -2 | -4
O=C(Nc1ccc2oc(-c3ccncc3)nc2c1)c1cccs1 | -3 | 0
CCOC(=O)N1CCC(N2C(=O)c3ccccc3C2=O)CC1 | 3 | 1
Cc1cc(NC(=O)CSc2nc3sc4c(c3c(=O)n2C)CCCC4)no1 | 6 | nt
CCOC(=O)C1=C(C)N(CCCC(=O)O)C(=O)NC1c1cc2ccccc2c2ccccc12 (stereo unspecified) | nt | 8
Cc1cccn2c(=O)c3cc(C(=O)NCc4cccnc4)c(=N)n(C)c3nc12 | -14 | nt
Cc1ccc(C)c(N2CCN(C(=O)C3CCN(S(=O)(=O)c4cccc5nsnc45)CC3)CC2)c1 | 3 | nt
Cc1[nH]n(C(N)=S)c(=O)c1C(c1ccccc1)C(C#N)C#N (stereo unspecified) | 51* | 0
SMILES | RT RNaseH block | RmlCD inh mix
COc1cccc(SCc2noc(C(=O)NCCCN3CCOCC3)c2C(=O)NCCCN2CCOCC2)c1 | nt | 5
COc1ccc(NC(=O)CC2Sc3ncnn3C2=O)cc1 (stereo unspecified) | 3 | 7
COc1ccc(Oc2c(C)oc3c(CN(C)C)c(O)ccc3c2=O)cc1 | -1 | 23
COc1cc(C2=CCN(C(C)=O)CC2)ccc1OC(C)=O | nt | -12
CCOC(=O)c1c(NC(=O)c2ccc(N3C(=O)C4C5C=CC(C5)C4C3=O)cc2)sc2c1CCCC2 (stereo unspecified) | nt | -16
Cc1cc(-c2cc(C(=O)Nc3ccccc3)on2)nc(NCC2CC2)n1 | nt | 5
CCN(CC)C(=O)Cn1c(=O)n(-c2ccccc2)c(=O)c2c3c(sc21)CCC3 | nt | -8
COc1ccc(OC)c(N=c2oc3c(OC)cccc3cc2C(=O)NCc2ccco2)c1 | 88* | -16
CCCCNC(=O)c1cc2c(=O)n3cccc(C)c3nc2n(CCN2CCOCC2)c1=N | -16 | nt
O=C(CCCCCn1c(=S)[nH]c2cc3c(cc2c1=O)OCO3)N1CCN(Cc2ccccc2)CC1 | 68* | 9
CCOC(=O)/C=C/S(=O)(=O)c1ccc(NC(C)=O)cc1 | 50* | ?
CCOC(=O)c1cc(OC(=O)c2cccs2)n(-c2ccccc2)n1 | 50* | -8
O=C(OCC(=O)N1N=C(c2ccc(Cl)cc2)CC1c1ccco1)c1ccccc1O (stereo unspecified) | nt | -16
COc1ccc2c(c1)OC1(C)CC2C(C(=O)c2ccccc2OC)C(=O)N1 (stereo unspecified) | -7 | nt
COc1ccc(CCNC(=O)COC(=O)c2ccco2)cc1OC | -6 | 7
COc1ccc(NC(=O)n2nc(OC(=O)c3cccs3)cc2N)cc1 | nt | 2
CC1OC23CCCCC2C(C#N)(C(=N)O3)C1(C#N)C#N (stereo unspecified) | nt | 2
CCN1CCN(c2nc3ccccc3s2)CC1 | nt | 67
O=C(CS(=O)(=O)Cc1ccccc1)Nc1ncccn1 | 11 | -15
